Data published in PubChem BioAssay (NCATS).
Records with an inconclusive call do not appear. Activity calls are given as the source filed them. Calls come from the whole dose curve; as a rule, active = well fitted cell-killing curve with a large enough effect; inconclusive = small, poorly fitted or top-dose-only effect, or effect the other way; inactive = flat fitted curve, though single readings scatter.

What was measured:
Assay in all cases: Primary qHTS to identify gynecologic anti-cancer compounds using libraries of approved drugs and bioactive compounds (AID 1345084); note: nearly all actives have a fitted effect of over 55% in size
Conditions in all cases: Gynecologic cancer cell panel viability, ATPlite luminescence, 48 h; series mostly up to 57.5 µM
[1] = tested on: SKOV3
How it was run: (§1)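 ATP-based viability (ATPlite), 1,000 cells/well, 16 h pre-incubation, 48 h compound at 37 C, 5% CO2, 15 min RT before read.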

[2] = tested on: Tov-21-G
How it was run: as §1

[3] = tested on: Tov112D
How it was run: as §1
% is set by controls: 0 for no effect and ±100 for the full control effect.

COCCOc1cnc2ccn([C@H](C)c3nnc4c(F)cc(-c5cnn(C)c5)cn34)c(=O)c2c1
inactive: Potency [1] | Potency [2] | Potency [3]

C/C=C(\C)C(=O)O[C@H]1[C@@H](O[C@]2(COC(=O)CC(C)C)O[C@H](COC(=O)C(C)CC)[C@@H](OC(C)=O)[C@@H]2O)O[C@H](COC(C)=O)[C@@H](O)[C@@H]1O (stereo partly drawn)
inactive: Potency [1] | Potency [2] | Potency [3]

C1CCC[C@H]2CCCN3CC[C@@H](CCCCCC[C@@H]4CCCN5CC[C@@H](CC1)O[C@@H]45)O[C@@H]23
inactive: activity change, negative = cytotoxicity [1] 0.0209% [at 0.155 µM] | activity change, negative = cytotoxicity [2] 5.89% [at 0.155 µM] | activity change, negative = cytotoxicity [3] 2.94% [at 0.155 µM]

CC(CCC1(O)OC2CC3C4CCC5CC(O[C@@H]6O[C@H](CO)[C@@H](O)[C@H](O)[C@H]6O[C@@H]6O[C@@H](C)[C@H](O)[C@@H](O)[C@H]6O)C(O)CC5(C)C4CCC3(C)C2C1C)CO[C@@H]1O[C@H](CO)[C@@H](O)[C@H](O)[C@H]1O (stereo partly drawn)
inactive: activity change, negative = cytotoxicity [1] 3.64% [at 11.6 µM] | activity change, negative = cytotoxicity [2] 6.58% [at 11.6 µM] | activity change, negative = cytotoxicity [3] 18.3% [at 11.6 µM]

O=C1NC2CCc3nc4ccccc4c(=O)n3C2=Nc2ccccc21 (stereo not drawn)
inactive: Potency [1] | Potency [2] | Potency [3]

C[C@@H]1O[C@@H](O[C@H]2[C@H](OC(=O)[C@]34CCC(C)(C)C[C@H]3C3=CCC5[C@@]6(C)C[C@H](O)[C@H](O[C@@H]7O[C@H](CO)[C@@H](O)[C@H](O)[C@H]7O)[C@@](C)(CO)C6[C@H](O)C[C@@]5(C)[C@]3(C)CC4)OC[C@H](O)[C@@H]2O)[C@H](O)[C@H](O)[C@H]1O[C@@H]1OC[C@@H](O)[C@H](O[C@@H]2OC[C@](O)(CO)[C@H]2O)[C@H]1O (stereo partly drawn)
inactive: activity change, negative = cytotoxicity [1] 1.77% [at 6.55 µM] | activity change, negative = cytotoxicity [2] -2.34% [at 6.55 µM] | activity change, negative = cytotoxicity [3] 7.29% [at 6.55 µM]
